# Bioassay records deposited in PubChem BioAssay by Broad Institute.
# Tg IFNy HTS: T. gondii growth inhibition with IFN-gamma, primary screen, cell-based | Toxoplasma gondii growth in IFN-gamma-treated host cells; active compounds read low | activity change, negative = inhibition, % (concentration not given with the values) | actives 3.8% (n = 69,000); in the data active means activity change below about -70%, passing the limit was not always enough;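 further: host cells are HeLa cells infected with Toxoplasma gondii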
# A number is an active result; – = inactive; ! = not confirmed by another sample. This is one part of a sample in which hits are shown more often than they occur.
SMILES,Tg IFNy HTS
OCC1(Cc2cccc(C(F)(F)F)c2)CCN(c2ccc3ccccc3n2)CC1,–
Cn1cc(C(=O)N2CC[C@@H]3[C@H]2CCN3CC2CCOC2)cn1 (stereo not given in full),–
CCOc1ccc(-c2nc(CN3C(=O)C(O)(c4ccccc4)c4ccccc43)c(C)o2)cc1 (stereo not given),–
O=C(Nc1ccccc1)Nc1ccc(Cl)cc1SCc1ccccc1,-77
COc1cccc(S(=O)(=O)Nc2ccc3c(c2)C(=O)N(C)C[C@H](OC)[C@H](C)CN(Cc2ccccc2F)[C@H](C)CO3)c1,–
NCCc1cccc(-c2cc(NCCO)nc3[nH]ccc23)c1,–
Cc1ccc2c(c1C)-n1cccc1C1(CCN(C(=O)CCC3CCCC3)CC1)N2,–
c1cncc(-c2nnc3sc(-c4cccc5ccccc45)nn23)c1,–
C=CCn1cc(-c2c(-c3ccccc3)ncn2Cc2cnc(C)cn2)c(C)n1,–
Cc1cccc(CN(Cc2ccccc2)C(=O)c2ccc3nc(C(F)(F)F)[nH]c3c2)n1,–
COC(=O)c1c(NCc2ccc(F)cc2)c2cccc(Cl)c2[nH]c1=O,-88
CCC(C(=O)N1C[C@@H]2[C@H](C1)[C@H]1CC[C@@H]2O1)n1cccn1 (stereo not given in full),–
CC(C)OC(=O)c1cn(Cc2c(F)cccc2F)c2sc(-c3ccc(NC(=O)C(C)C)cc3)c(CN(C)Cc3ccccc3)c2c1=O,-79.9
O=C(O)c1ccccc1Nc1nc(N2CCCC2)nc(N2CCCC2)n1,–
Cc1ccccc1-c1ccc2c(c1)O[C@@H](CN(C)C(=O)Nc1ccc(C(F)(F)F)cc1)[C@H](C)CN([C@@H](C)CO)S2(=O)=O,-100
CC(=O)N1CCOCC2(CCN(C(=O)C3CCCO3)CC2)C1 (stereo not given),–
CNC(=O)c1cc2c(nc1NCC1CC1)CCN(Cc1ccccn1)CC2,–
COc1ccccc1N1CCN(CCCCNC(=O)c2ccc(-c3ccc(C(C)=O)cc3)cc2)CC1,–
Cc1nc(-c2cc(C(=O)CCN3CCOCC3)c3ccccn23)cn1C,–
CCCN1CCN(CCCNc2nc(-c3ccc(Cl)cc3)nc3ccccc23)CC1,–
Cn1cc(CN2CCCn3cnc(COCCO)c3C2)cn1,–
Cc1cccnc1CC(C)NC(=O)c1cc(C(C)C)nc(N)n1 (stereo not given),–
COc1ccc(-c2nc(C)c(CCNC(=O)C(=O)Nc3ccccc3C)s2)cc1OC,-76
CN(C)S(=O)(=O)c1ccc2c(c1)cc(C(=O)NCCCN1CCCC1)n2Cc1ccccc1,-95.8
Cc1occc1C(=O)N(Cc1cnn(C)c1)C1CC1,–
SMILES,Tg IFNy HTS
O=C(NCc1nc(-c2ccncc2)n[nH]1)Nc1ccccc1C(F)(F)F,–
C[C@H](CCC(=O)O)[C@H]1CC[C@H]2[C@@H]3[C@@H](O)C[C@@H]4C[C@H](O)CC[C@]4(C)[C@H]3CC[C@]12C,–
O=C(c1ccnn1-c1ccc2ccc(-c3ccc(F)cc3)cn12)N1CCCC(O)C1 (stereo not given),–
Cc1noc(C)c1C(=O)NCc1ccc(-c2csnn2)cc1,–
CCn1c(C2CCCNC2)nn(Cc2nc(-c3cccs3)oc2C)c1=O (stereo not given),–
Cc1c(C)c(C)c(CSCc2n[nH]c(=S)n2-c2ccc(F)cc2)c(C)c1C,-86.4
OCCOCCN1CCN(C(c2ccccc2)c2ccc(Cl)cc2)CC1 (stereo not given),-97!
Cc1nccn1CC1CCCN(Cc2cnc3cc(O)ccc3c2)C1 (stereo not given),–
CCn1c(-c2cc(NC(=O)c3cccnc3)n[nH]2)cc2c(OC)cccc21,–
O=C(O)c1ccc(-c2ccc3cc(O)c(C45CC6CC(CC(C6)C4)C5)cc3c2)cc1,–
COc1ccc(CNCCCSc2ncccn2)cc1,–
COc1ccc(-c2nc(C)c(CCNC(=O)c3ccc(OC)c(OC)c3)s2)cc1,–
COc1ccc(NC(=O)CN2C(=O)CCc3cc(Br)ccc32)c(OC)c1,–
COc1ccc2c(c1)c(-c1cn3nc(-c4ccccn4)c(-c4ccccn4)nc3n1)c(C)n2C,–
Cc1noc(-c2ccnc(-n3ncc(C(=O)NCCc4c[nH]c5ccccc45)c3C)c2)n1,–
CCOc1ccccc1-c1nc(Cc2nc(-c3ccc(OC)cc3)oc2C)no1,-92.7
Cn1c(=O)n(C)c2cc(CNC(=O)c3cccc4ccnn34)ccc21,–
COCCSc1nnc(NC(=O)COc2ccc3c(c2)OCO3)s1,-83
CN(Cc1cc2n(n1)CCCNC2)Cc1nc2ccccc2s1,–
CC(C)CC(=O)Nc1ccc2c(c1)CCC(=O)N2CC(C)C,–
C=C(C)CN(C)C(=O)[C@@H]1C[C@H](N)CN1C,–
CSCC[C@H](NC(=O)[C@@H](N)Cc1c[nH]c2ccccc12)C(=O)N[C@@H](CC(=O)O)C(=O)N[C@@H](Cc1ccccc1)C(N)=O,–
COCCN(Cc1nccs1)C(=O)c1ccccc1C1CCNC1 (stereo not given),–
Clc1ccc(CO/N=C(\Cn2ccnc2)c2ccc(Cl)cc2Cl)c(Cl)c1,-83!
O=S(=O)(c1ccccc1)c1cnc2c(N3CCNCC3)cccc2c1,–
SMILES,Tg IFNy HTS
COc1cccc2ccc(CN3CCc4[nH]nc(-c5ccccc5F)c4C3)nc12,–
CC(C)CCNC(=O)Cn1ncc2c(N3CCC(C)CC3)ncnc21,–
CC(=O)N1CCC(c2nccnc2Oc2ccccc2)CC1,–
c1ccc(Oc2nc(NCc3ccco3)nc(NCc3ccco3)n2)cc1,–
COc1ccc2c(c1)NC1(CCN(S(=O)(=O)c3ccc(C(C)(C)C)cc3)CC1)c1cccn1-2,–
O=C(NCCc1c[nH]c2ccccc12)c1cc2occc2c(Nc2ccc(F)cc2)n1,-84.5
Cc1nc(-c2ccc(F)cc2)sc1CCNC(=O)c1cccc(C(F)(F)F)c1,-74
CCN(CC)C1CCN(Cc2cccc(C(=O)Nc3nccn3C)c2)C1 (stereo not given),–
CCc1c(C)cc(C(=O)NCc2cc(-c3ccco3)on2)c(=O)n1C,–
NC(=O)C1(N2CCCCC2)CCN(c2ccc(NC(=O)c3ccccc3F)cc2C(=O)O)CC1,–
COc1cc(C(=O)NCc2cc(F)cc3c(C)c(C)[nH]c23)ccn1,–
Cc1ccsc1CN(C)Cc1cn[nH]c1-c1ccc(F)cc1,–
Cc1[nH]cnc1CN(Cc1ccsc1)CC1CCCO1 (stereo not given),–
CCCc1nc(C(=O)Nc2ccc(NC(=O)CC)c(Cl)c2)cs1,–
CCOc1cc(C(=O)N2CCc3c([nH]c4ccccc34)C2c2ccccc2)cc(OCC)c1OCC (stereo not given),-115
CCc1c(C)nc2cc(C3C=CCN3C(=O)C(C)(C)C)[nH]n2c1=O (stereo not given),–
CCOC(=O)c1noc2ncn(Cc3nc(-c4ccc(OC)cc4OC)oc3C)c(=O)c12,–
CCc1ocnc1C(=O)Nc1ccccc1SCc1ccccc1F,–
COC(=O)c1ccccc1NC(=O)N1CCC2(CC1)Nc1cc(OC)ccc1-n1cccc12,–
CCOCCCNC(=O)c1cc(-c2cnc(N3CCOCC3)nc2)cn1C,–
CCC(=O)Nc1ccc(OCC(=O)NCc2nc(C)c3c(n2)CCCC3)cc1,–
O=C(c1cnccn1)N1CCC(c2nc3ccc(-c4cccc(F)c4)cn3n2)CC1,-72
O=C1N(Cc2ccccn2)C(=O)C2(CCN(Cc3ccc4c(c3)OCO4)CC2)N1CCc1ccccc1,–
O=C(NCc1noc(-c2ccccc2)n1)C1OCOc2ccccc21 (stereo not given),–
CCN1C(=O)CCc2cc(NC(=O)Cc3ccc(OC)cc3)ccc21,–
CC(C)N1CCC(CNC(=O)c2cc(-c3ccsc3)n[nH]2)C1 (stereo not given),–
COc1cc(Nc2nc(-c3nnc(-c4ccc(F)cc4)o3)nc3ccccc23)cc(OC)c1OC,–
O=C(NCC(c1cccnc1)c1c[nH]c2ccccc12)Nc1ccc(Br)cc1F (stereo not given),-116.2
